Consider 40 molecules from PubChem BioAssay.

Active and inactive are the calls of the source.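 The calls were made as follows: active = visually confirmed hit in the image check and inhibition above 20%; inconclusive = visually confirmed hit but inhibition not above 20%; inactive = no visual hit in the image check.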

A short description of one assay: endothelial E-selectin expression blockers – imaging, HUVEC, immunofluorescence, MLSMR starter and 10KST1 sets, primary screen (AID 487).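 As to inhibition: signal is fraction of cell area covered by stained E-selectin grains.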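 As to nuclei count: 100% = median nuclei count of all wells on the same plate.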 The following applies: HUVEC TNFalpha-induced E-selectin immunofluorescence imaging, at 2 µM; inhibition: stronger effect = higher value; nuclei count: measured here: cell number, toxicity.
The term inhibition denotes the change of the read-out against control, counted positive when it falls. As to `COCCN(CCOC)C(=O)C12CCC(C)(C(=O)C1)C2(C)C` (configuration not stated), the nuclei count was determined as 124% and the inhibition is 17.3% (inactive).
Regarding `c1ccc(-c2nc(NCC3CCCO3)c3ccccc3n2)nc1` (configuration not stated), the nuclei count turned out to be 173% and the inhibition was -106% (inactive).
The like results for `COC(=O)C1=C(C)N=C2SC(C)C(=O)N2C1c1cccs1` (configuration not stated) were, in that order, 142% and -39.6% (inactive).
The like results for `COC(=O)C1=C(C)N=C2SC(C)C(=O)N2C1/C=C/c1ccccc1OC` (configuration not stated) were, in that order, 143% and -74.7% (inactive).
With `CCOc1ccc(/C(O)=C2/C(=O)C(=O)N(c3nc(C)c(C)s3)C2c2ccco2)cc1` (configuration not stated), the inhibition was -54.1% (inactive) and the nuclei count was 106%.
As for `CCN(CC)CCCN1C(=O)C(=O)/C(=C(/O)c2ccc(Cl)cc2)C1c1ccccn1` (configuration not stated), the inhibition was -70.8% (inactive) and the nuclei count is 81.9%.
In the case of `CCc1cc(=O)oc2c(CN3CCCC3)c(O)c(Cl)cc12`, the nuclei count worked out at 98.8% and the inhibition is -56.3% (inactive).
With `COc1cccc(-c2nc(NC(C)C)c3ccccc3n2)c1O`, the inhibition was -37.3% (inactive) and the nuclei count came to 152%.
Regarding `CCOc1ccc(C2C(C(=O)c3ccc(C)o3)=C(O)C(=O)N2CCN2CCOCC2)cc1OC` (configuration not stated), the nuclei count stood at 93.8% and the inhibition is -49.4% (inactive).
Taken in the same sequence, the figures for `Oc1ccccc1-c1nc(NCc2ccco2)c2ccccc2n1` were 151% and -50.6% (inactive).
Consider `COc1ccccc1-c1cc(-c2cc(Cl)ccc2O)n[nH]1`, for which the inhibition was -9.5% (inactive) and the nuclei count was 129%.
Taken in the same sequence, the figures for `N#Cc1nc(-c2ccccc2Cl)oc1N1CCCCC1` were -134% (inactive) and 150%.
Take `CC(C)Cn1nc(NC(=O)C(C)(C)C)c2cc3ccccc3nc21`: the inhibition was -86.4% (inactive) and the nuclei count is 160%.
For the molecule `CCO/C(C)=N/n1c2nc3ccccc3nc2c2c(=O)n(CC(C)C)c(C)nc21`, the nuclei count amounted to 145% and the inhibition is -12.8% (inactive).
`O=C(NCCCn1ccnc1)C(Cc1ccccc1)N1C(=O)c2ccccc2C1=O` (configuration not stated): the nuclei count worked out at 125% and the inhibition is -73.9% (inactive).
For `O=C(O)CCCCCN1C(=O)CCC1=O`, the nuclei count stood at 154% and the inhibition is -216% (inactive).
On to `CCCSc1nc(C)c(CC(=O)O)c(=O)[nH]1`, for which the nuclei count stood at 190% and the inhibition is -71.2% (inactive).
Take `COc1cccc(-c2nc(NCCN3CCOCC3)c3ccccc3n2)c1O`: the nuclei count was 164% and the inhibition was 21.8% (inactive).
Consider `CC1CCCCN1C(=O)C12CCC(C)(/C(=N/O)C1)C2(C)C` (configuration not stated), for which the nuclei count was determined as 141% and the inhibition was -75.4% (inactive).
Regarding `Oc1ccccc1-c1nc(NCCN2CCOCC2)c2ccccc2n1`, the inhibition was 14.7% (inactive) and the nuclei count worked out at 96.7%.
As to `CCC1CCCCN1c1nc(-c2cccc(OC)c2O)nc2ccccc12` (configuration not stated), the nuclei count came out at 154% and the inhibition is -128% (inactive).
With `COc1ccc(C2C=C(c3ccc(Cl)cc3)Nc3nc(NC(C)=O)nn32)cc1` (configuration not stated), the nuclei count came to 159% and the inhibition is -27.6% (inactive).
Consider `Oc1ccc(Br)cc1-c1cc(-c2ccccc2F)[nH]n1`, for which the nuclei count worked out at 116% and the inhibition is -88.6% (inactive).
As to `C=CCNc1nc(-c2cccc(OC)c2O)nc2ccccc12`, the nuclei count turned out to be 101% and the inhibition is -92.9% (inactive).
With `COc1cccc(/C(O)=C2/C(=O)C(=O)N(CCN(C)C)C2c2ccc(Br)cc2)c1` (configuration not stated), the nuclei count was found to be 102% and the inhibition is 14.2% (inactive).
Turning to `CC1(C)CC(=O)C2=C(C1)Oc1nc3ccccc3cc1C2C(C#N)C#N` (configuration not stated), the inhibition is -108% (inactive) and the nuclei count came out at 134%.

A further assay can be described thus: Primary imaging screen for DUSP6 inhibitors that restore phospho-Erk in transfected HeLa cells, chemical complementation (AID 609). Particulars: HeLa MKP-3 transfected, phospho-Erk imaging KS statistic; measured here: cell density z-score; at 10 µM; cells stimulated with TPA for 15 min.
In the case of `COCCCNc1nc(-c2ccncc2)nc2ccccc12`, the z-score amounted to 1.01.
`CCOC(=O)c1cc2c(=O)n3ccccc3nc2n(Cc2ccccc2Cl)c1=N`: the z-score is -0.704.
In the case of `COc1ccc(N/C=C(\C#N)c2nc3ccccc3n2C)c(OC)c1`, the z-score was -0.0541.
As for `Cc1c(C)c2cc(Cl)c(O)c(CN3CCN(C)CC3)c2oc1=O`, the z-score was -0.305.
`Cc1cc(N2C(=O)C(=O)/C(=C(/O)c3ccccc3)C2c2cccc(Br)c2)no1` (configuration not stated) had a z-score of 0.294.
Take `CC1=CC(c2ccccc2)n2nc(N3C(=O)C4CC=CCC4C3=O)nc2N1` (configuration not stated): the z-score amounted to 0.978.
Molecule `O=c1[nH]c(-c2ccccn2)nc2ccccc12` gave a z-score of 0.0403.
The molecule `COc1ccccc1N(Cc1cc2cccc(C)c2[nH]c1=O)C(=O)C(C)C` gave a z-score of 1.34.
Same read-out and setting: in the case of `COc1ccc(NCc2cc3ccccc3[nH]c2=O)cc1` it was -0.199; in that of `CN1CCN(Cc2c(O)ccc3c(-c4ccccc4)cc(=O)oc23)CC1`, 0.437; in that of `COc1ccc(/C(O)=C2/C(=O)C(=O)N(CCN3CCOCC3)C2c2ccccn2)cc1OC` (configuration not stated), 1.75.
As for `CC12CCC(C(=O)N(CCC#N)CCC#N)(CC1=O)C2(C)C` (configuration not stated), the z-score is -0.914.
In turn, `Cc1cccc(C)c1N1C(=O)C2ON(c3ccccc3)C(c3ccncc3)C2C1=O` (configuration not stated) registered a z-score of 1.05.
In the case of `CCCc1cc(=O)oc2c(CN3CCN(C)CC3)c(O)c(Cl)cc12`, the z-score stood at 1.29.
As for `COCCN(CCOC)C(=O)C12CCC(C)(C(=O)C1)C2(C)C` (configuration not stated), the z-score turned out to be 0.486.
The molecule `c1ccc(-c2nc(NCC3CCCO3)c3ccccc3n2)nc1` (configuration not stated) showed a z-score of 1.77.
`COC(=O)C1=C(C)N=C2SC(C)C(=O)N2C1c1cccs1` (configuration not stated) displayed a z-score of 1.89.
Turning to `COC(=O)C1=C(C)N=C2SC(C)C(=O)N2C1/C=C/c1ccccc1OC` (configuration not stated), the z-score was -1.74.
Consider `CCOc1ccc(/C(O)=C2/C(=O)C(=O)N(c3nc(C)c(C)s3)C2c2ccco2)cc1` (configuration not stated), for which the z-score was -0.851.
The same measure, in the same setting: to `CCN(CC)CCCN1C(=O)C(=O)/C(=C(/O)c2ccc(Cl)cc2)C1c1ccccn1` (configuration not stated) belongs -2.05.
The molecule `CCc1cc(=O)oc2c(CN3CCCC3)c(O)c(Cl)cc12` returned a z-score of 1.82.
Take `COc1cccc(-c2nc(NC(C)C)c3ccccc3n2)c1O`: the z-score is -0.0785.
`CCOc1ccc(C2C(C(=O)c3ccc(C)o3)=C(O)C(=O)N2CCN2CCOCC2)cc1OC` (configuration not stated) displayed a z-score of 0.462.
As to `Oc1ccccc1-c1nc(NCc2ccco2)c2ccccc2n1`, the z-score is -1.1.
On the same count and under the same terms, in the case of `COc1ccccc1-c1cc(-c2cc(Cl)ccc2O)n[nH]1` it was 1.7; in that of `N#Cc1nc(-c2ccccc2Cl)oc1N1CCCCC1`, 1.98; in that of `CC(C)Cn1nc(NC(=O)C(C)(C)C)c2cc3ccccc3nc21`, -0.914.
`CCO/C(C)=N/n1c2nc3ccccc3nc2c2c(=O)n(CC(C)C)c(C)nc21`: the z-score was -0.809.
As for `O=C(NCCCn1ccnc1)C(Cc1ccccc1)N1C(=O)c2ccccc2C1=O` (configuration not stated), the z-score is 0.63.
As for `O=C(O)CCCCCN1C(=O)CCC1=O`, the z-score is -0.0667.
For `CCCSc1nc(C)c(CC(=O)O)c(=O)[nH]1`, the z-score was -2.53.
Same read-out and setting: in the case of `COc1cccc(-c2nc(NCCN3CCOCC3)c3ccccc3n2)c1O` it was -0.211.
Take `CC1CCCCN1C(=O)C12CCC(C)(/C(=N/O)C1)C2(C)C` (configuration not stated): the z-score is -1.18.
Still for that read-out and setting: to `Oc1ccccc1-c1nc(NCCN2CCOCC2)c2ccccc2n1` belongs 0.138; to `CCC1CCCCN1c1nc(-c2cccc(OC)c2O)nc2ccccc12` (configuration not stated), -0.599.
Turning to `COc1ccc(C2C=C(c3ccc(Cl)cc3)Nc3nc(NC(C)=O)nn32)cc1` (configuration not stated), the z-score is -0.557.
Turning to `Oc1ccc(Br)cc1-c1cc(-c2ccccc2F)[nH]n1`, the z-score was -1.09.
For the molecule `C=CCNc1nc(-c2cccc(OC)c2O)nc2ccccc12`, the z-score is -0.736.
Molecule `COc1cccc(/C(O)=C2/C(=O)C(=O)N(CCN(C)C)C2c2ccc(Br)cc2)c1` (configuration not stated) had a z-score of 0.101.
With `CC1(C)CC(=O)C2=C(C1)Oc1nc3ccccc3cc1C2C(C#N)C#N` (configuration not stated), the z-score is -0.147.
